Results as given in PubChem BioAssay AID1963320 (National Center for Advancing Translational Sciences (NCATS), 2024).
The whole screen tested about 1,300 compounds, of which about 560 (43%) were called active. Inconclusive results (about 39%) are left out. Calls come from the whole dose curve; as a rule, active = well fitted inhibition curve with a large enough effect; inconclusive = small, poorly fitted or top-dose-only effect; inactive = flat fitted curve, though single readings scatter. So high a share suggests a set chosen from earlier hits. Only a sample is shown.

molecular target: Luciferin 4-monooxygenase (Photinus pyralis) (UniProt P08659); assay: Firefly luciferase (FLuc-C-HiBiT) enzymatic inhibition screen - Functional assay; details: purified FLuc-C-HiBiT enzyme, luciferin luminescence; series mostly up to 32.7 µM
Sequence (P08659 whole entry, looked up): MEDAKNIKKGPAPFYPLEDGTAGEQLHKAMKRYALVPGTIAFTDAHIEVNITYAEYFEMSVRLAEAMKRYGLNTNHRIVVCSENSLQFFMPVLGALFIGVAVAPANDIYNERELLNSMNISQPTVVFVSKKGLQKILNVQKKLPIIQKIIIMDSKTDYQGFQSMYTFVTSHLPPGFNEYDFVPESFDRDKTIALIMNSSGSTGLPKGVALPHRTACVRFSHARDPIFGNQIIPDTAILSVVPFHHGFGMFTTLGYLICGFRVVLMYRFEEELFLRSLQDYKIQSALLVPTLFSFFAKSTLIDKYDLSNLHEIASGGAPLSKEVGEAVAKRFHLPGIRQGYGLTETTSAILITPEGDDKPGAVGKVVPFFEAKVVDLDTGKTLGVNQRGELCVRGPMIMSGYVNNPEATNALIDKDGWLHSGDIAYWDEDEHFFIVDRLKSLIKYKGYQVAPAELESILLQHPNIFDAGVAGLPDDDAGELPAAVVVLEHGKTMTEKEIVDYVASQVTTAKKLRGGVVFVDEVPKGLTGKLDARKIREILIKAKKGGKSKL
Excerpt: PI: James Inglese Ph.D. National Center for Advancing Translational Sciences (NCATS), National Institute of Health (NIH), Maryland Discovery and optimization of novel protein-binding ligands underlies many of the methods and applications of biology, drug discovery, clinical diagnostics, and environmental toxicology. Assays for detecting the interaction of, for example, a molecule with a macromolecular target also referred to here as the target of interest (TOI) is dependent on a compatible output technology. Depending on the nature and knowledge surrounding the TOI, whether a receptor, enzyme, regulatory subunit or scaffold, or a sequence-defined nucleic acid folded into a complex tertiary structure, assay strategies can vary widely. Here we exploit ligand-biased changes in the structural dynamics of the target protein to control reporter alpha complementation allowing a non-competitive, non-functional, non-separation measure of ligand-target interaction. […] Secondly, we show the specificity and sensitivity of the SDR for the Abelson tyrosine kinase (ABL1) compared to the serine/threonine protein kinase A, using an enriched chemical library of 128 compounds selected, in part, for activity annotated with ABL1 kinase activity using the Pharos database (3). References: (1) A. S. Dixon et al., NanoLuc Complementation Reporter Optimized for Accurate Measurement of Protein Interactions in Cells. ACS Chem Biol 11, 400-408 (2016). […] Chemistry & Biology, 19, 1060 - 1072 (2012). (3) K. J. Kelleher et al., Pharos 2023: an integrated resource for the understudied human proteome. Nucleic Acids Res 51, D1405-D1416 (2023).
1. Reagent. Dispense 4 uL FLuc-C-HiBiT enzyme-buffer solution per well at a final enzyme concentration of 10 nM with or without 10 uM ATP into columns 2-48 of white, solid bottom medium bind 1536-well plates (Greiner Bio-One) by BioRaptr 2. Dispense respective buffer without enzyme at 4 uL/well in column 1 of assay plates. 2. Compounds. Library compounds and PTC124 control added at 23 nL per well, transfer by Pin Tool. 3. Incubation. Incubate enzyme and compounds at room temperature for >30 min, protect from light. 4a. Reagent. (Functional assay) Add 3 uL of D-luciferin substrate at final (KM) concentration of 10 uM/well of assay plates for FLuc enzymatic assay, in the presence of ATP. 5. Incubation. Incubate enzyme and substrate or detection reagent at room temperature for 5-10 min, protect from light. 6a. Detector. Functional assay measured using CCD-based camera (ViewLux) with settings as follows: Exposure, 10 sec; Gain, High; Speed, Slow; Binning, 2X. REFERENCES: Inglese J, Shamu CE and Guy RK, Reporting data from high throughput screening of small molecule libraries, Nature Chemical Biology, 2007, 3(8): 438-441. doi.org/10.1038/nchembio0807-438.
Note: nearly all actives have a fitted effect of over 70% in size.
Potency is the fitted concentration of half-maximal effect.

Potency, active:
CC(=O)NC1(C)CN(Cc2ccc(-c3ccc4c(ccn4C)c3)s2)C1 2860 nM
CN(CCc1cn[nH]c1)c1ccc(-c2nc(-c3ccccc3F)no2)cn1 3130 nM
OCC1CCCN(c2ncnc3c2cnn3-c2ccccc2)C1 (configuration not stated) 394 nM
COc1ccc(C(=O)Nc2onc3c2CCCC3)cc1 1970 nM
O=C(NCc1ccc(F)c(Cl)c1)C1CCN(C(=O)c2ncn3c2COC(c2ccccc2)C3)CC1 (configuration not stated) 3510 nM
CCNC(=O)C1C(c2cccc(NC(=O)c3ccc(OC)cc3)c2)OC(=O)N1Cc1ccc(C)cc1 (configuration not stated) 3940 nM
COc1cccc(-c2nc3ccc(-c4ccc5c(c4)OCO5)cc3o2)c1OC 2480 nM
CCC(CC)c1nn2cc(-c3ccccc3)nc2s1 881 nM
Cc1cccc(C(=O)Nc2ccc(-c3nc4ccccc4s3)c(C)c2)c1 9890 nM
O=C(NCc1ccccc1)C1CCN(C(=O)c2ncn3c2COC(c2ccccc2)C3)CC1 (configuration not stated) 2210 nM
CCOC(=O)C1CCN(C(=O)c2cccc3c2CCN3C(=O)Nc2ccccc2)CC1 1760 nM
Cc1ccc(CSc2nc3cccnc3n2Cc2ccc(C(=O)NC3CC3)cc2)cc1 394 nM
O=C(Nc1ccccc1)c1nc2c(o1)CCN(Cc1cccc(Cl)c1)CC2 10100 nM
Fc1ccc(Nc2nc(-c3ccccc3F)no2)cc1 9890 nM
Cc1ccc(-c2nc(C(=O)N3CCN(c4ccccn4)CC3)no2)cc1 7850 nM
O=C(NCC1CC1)C1CCN(C(=O)c2ncn3c2COC(c2ccccc2)C3)CC1 (configuration not stated) 7000 nM
CCN(c1ncnc2c1cnn2-c1ccc(C)cc1)C1CCCCC1 881 nM
Cc1c(NC(=O)C(C)(C)C)cccc1-c1nc2ccccc2s1 5560 nM
CC(=O)Nc1ccc(NC(=O)CCCc2nc(-c3ccc(C(C)(C)C)cc3)no2)cc1 4950 nM
COc1ccc(-c2ncc3c(n2)OCCN(CC2CC2)C3=O)cc1 8050 nM
O=C(Nc1nc2c(s1)CCCC2)c1ccccc1F 556 nM
COc1ccc(C)cc1NC(=O)Nc1cccc(-c2ccc(N3CCCCC3)nn2)c1 1110 nM

Potency, inactive:
Oc1ccc(-c2nc(C3CC3)nc3c2CCN(Cc2cccc(F)c2)CC3)cc1
Cc1cccc(-c2cccc(NC(=O)C3CCCN(C(=O)CC(F)(F)F)C3)c2)c1 (configuration not stated)
Cc1nn(-c2ccc(C(C)C)cc2)c(C)c1[C@@H]1C=C[C@@H](NC(=O)CC2(CC(=O)O)CCCC2)C1
Cc1ccc(Cl)cc1-n1ncc2c(N3CCC(C(N)=O)CC3)ncnc21
COc1ccc(-c2nc3ccccc3s2)cc1NC(=O)COc1ccccc1C
Cc1ccc(C(=O)Nc2ccc(-c3nc4ccccc4s3)c(O)c2)cc1
CC(C)C(=O)Nc1cc(-c2nc3ccccc3s2)ccc1Cl
OCCN1CCN(c2nc(N3CCCCC3)c3cnn(-c4ccc(Cl)cc4)c3n2)CC1
O=C([C@@H]1C[C@@H](O)[C@H](O)[C@@H]2NC(=S)N(c3ccc(OC(F)(F)F)cc3)[C@@H]21)N1CCCCC1
Cc1cc(C)n(CCC(=O)N2CCC(Cc3noc(C4CC4)n3)C2)n1 (configuration not stated)
CN1CCN(C[C@@H]2CN(C(=O)CCCc3ccccc3)C[C@@H]2CO)CC1
COc1ccc(CC(=O)Nc2ccc(-c3nc4ccccc4s3)c(C)c2)cc1
O=C(CSc1ccc(F)cc1)Nc1ccccc1-c1nc2ccccc2s1
O=C(/C=C/c1ccccc1)Nc1cc(-c2nc3cc(Cl)ccc3o2)ccc1Cl
COc1ccccc1OC1(C(=O)O)CCN(c2ncnc3nc[nH]c23)CC1
